Inconclusive results are not listed. Activity calls are given as the source filed them. The call rests on the fitted dose curve; in most records, active means well fitted cell-killing curve with a large enough effect; inconclusive means small, poorly fitted or top-dose-only effect, or effect the other way; inactive means no such curve, though single readings can be large or run the other way.
Potency means the concentration at half of the fitted maximal effect.

For the assay, the system named is PA-1. As to the kind of experiment: Confirmatory qHTS for gynecologic anti-cancer compounds from libraries of approved drugs and bioactive compounds. Further: nearly all actives have a fitted effect of over 55% in size. Particulars: gynecologic cancer cell panel viability, ATPlite luminescence, 48 h; series mostly up to 57.6 µM. A digest of the protocol:
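Viability is measured as ATP-dependent luciferase light using ATPlite, read 15 min after reagent addition at room temperature. Compounds, in DMSO, span 57.5 uM down to 0.977 nM over 11 threefold steps for 48 h.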
For orientation: In qHTS, concentration-response curves come from the screen itself.
On to `COc1cc(-c2nn(C3CCC(N4CCN(C(C)=O)CC4)CC3)c3ncnc(N)c23)ccc1NC(=O)c1cc2ccccc2n1C` (centres undefined), for which the Potency was 30.6 µM (active).
For `CC(Oc1cc(-n2cnc3ccc(CN4CCN(C)CC4)cc32)sc1C(N)=O)c1ccccc1C(F)(F)F` (centres undefined) the value was 2.43 µM (active); for `CC[C@@]1(O)C(=O)OCc2c1cc1n(c2=O)Cc2c-1nc1ccccc1c2/C=N/OC(C)(C)C`, 0.0273 µM (active).
For `Fc1cc(-c2cccc3ncc(-c4cnn(C5CCNCC5)c4)nc23)cc(F)c1CN1CCOCC1` the value was 27.3 µM (active).
For `COc1cc(Nc2c(C#N)cnc3cc(OCCCN4CCN(C)CC4)c(OC)cc23)c(Cl)cc1Cl` the value was 13.7 µM (active); for `CN1C2CCC1CC(OC(=O)[C@H](CO)c1ccccc1)C2` (some centres undefined), “inactive”.
As for `CN(C)c1ccc2nc3ccc(=[N+](C)C)cc-3sc2c1`, the Potency was 21.7 µM (active).
In the case of `CCc1c2c(nc3ccc(O)cc13)-c1cc3c(c(=O)n1C2)COC(=O)[C@]3(O)CC`, the Potency is 0.0769 µM (active).
For `COc1ccc2cc3[n+](cc2c1OC)CCc1cc2c(cc1-3)OCO2` the value was 0.968 µM (active); for `COc1ccc(CCC(=O)c2c(O)cc(O[C@@H]3O[C@H](CO)[C@@H](O)[C@H](O)[C@H]3O[C@@H]3O[C@@H](C)[C@H](O)[C@@H](O)[C@H]3O)cc2O)cc1O`, “inactive”; for `CC[C@]1(O)C[C@H]2CN(CCc3c([nH]c4ccccc34)[C@@](C(=O)OC)(c3cc4c(cc3OC)N(C=O)[C@H]3[C@@](O)(C(=O)OC)[C@H](OC(C)=O)[C@]5(CC)C=CCN6CC[C@]43[C@@H]65)C2)C1`, 0.172 µM (active).
For `COc1cccc2c1C(=O)c1c(O)c3c(c(O)c1C2=O)C[C@@](O)(C(=O)CO)C[C@@H]3O[C@H]1C[C@H](N)[C@H](O[C@@H]2CCCCO2)[C@H](C)O1` the value was 0.685 µM (active).
For the molecule `O=C(CCCCCCNC(=O)c1cnc(N(c2ccccc2)c2ccccc2)nc1)NO`, the Potency was 3.06 µM (active).
Consider `Cc1ccc(C(=O)N(CCCN)C(c2oc3cc(Cl)ccc3c(=O)c2Cc2ccccc2)C(C)C)cc1` (centres undefined), for which the Potency is 0.0137 µM (active).
For `Cc1cc(C(C)Nc2ccccc2C(=O)O)c2nc(N3CCOCC3)cc(=O)n2c1` (centres undefined) the value was 21.7 µM (active); for `CC(C)c1nn(-c2c(Cl)cccc2Cl)c2nc(Cc3ccc(OCCO)cc3)[nH]c(=O)c12`, 0.0968 µM (active); for `CC[C@H](CC#N)OC(=O)N[C@@H](C)c1cccc(NC(=O)Nc2ccc(-c3cnco3)c(OC)c2)c1`, 0.217 µM (active).
For the molecule `COc1cc2c(Oc3ccc(-c4cnc(Nc5ccc(F)cc5)n(C)c4=O)cc3F)ccnc2cc1OCCCN1CCOCC1`, the Potency was 21.7 µM (active).
In the case of `CCN1CCN(Cc2ccc(Nc3ncc(F)c(-c4cc(F)c5nc(C)n(C(C)C)c5c4)n3)nc2)CC1`, the Potency is 2.43 µM (active).
For `Cc1ccc(C(=O)Nc2ccc(CN3CCN(C)CC3)c(C(F)(F)F)c2)cc1C#Cc1cnc2cccnn12` the value was 6.85 µM (active); for `CN(C)c1ccc(-c2nc3ncc(Cl)c(N4CCN(CC(=O)Nc5nccs5)CC4)c3[nH]2)cc1`, 3.35 µM (active).
For `Cc1cnc(Nc2ccc(F)cc2Cl)nc1-c1c[nH]c(C(=O)NC(CO)c2cccc(Cl)c2)c1` (centres undefined) the value was 24.3 µM (active); for `CCN1CCN(Cc2ccc(-c3cc4c(NC(C)c5ccccc5)ncnc4[nH]3)cc2)CC1` (centres undefined), 24.3 µM (active).
As to `CN1CCN(CCOc2cc(OC3CCOCC3)c3c(Nc4c(Cl)ccc5c4OCO5)ncnc3c2)CC1`, the Potency is 19.3 µM (active).
For `Cn1c(=O)c(F)c(Nc2ccc(I)cc2F)c2c(=O)n(CC(O)CO)cnc21` (centres undefined) the value was 2.17 µM (active).
For `CCS(=O)(=O)N1CCN(c2ccc(Nc3ncc(C(N)=O)c(NC4CC4)n3)cc2)CC1` the value was 3.85 µM (active); for `Cn1cnc([N+](=O)[O-])c1Sc1ncnc2nc[nH]c12`, 5.44 µM (active); for `CCN(CC)CCCC(C)Nc1c2ccc(Cl)cc2nc2ccc(OC)cc12` (centres undefined), 27.3 µM (active).
For `CNC(=O)c1nn(C)c2c1C(C)(C)Cc1cnc(Nc3ccc(N4CCN(C)CC4)cc3)nc1-2` the value was 0.769 µM (active).
Regarding `Cc1cc(CN2CCN(c3c(Br)cnc4nc(-c5ccc(N6CCN(C)CC6)cc5)[nH]c34)CC2)no1`, the Potency was 17.2 µM (active).
For `O=c1cc(CN2CCOCC2)occ1OCCCCCSc1ccnc2cc(C(F)(F)F)ccc12` the value was 8.63 µM (active).
As for `Cc1c(C)n(Cc2ccc(-c3ccccc3C(=O)O)cc2)c2ccc(C(=O)N[C@@H](C)c3ccc([N+](=O)[O-])cc3)cc12`, the Potency entry is “inactive”.
Turning to `Cc1nc2ccc(CN(C)c3ccc(C(=O)NC(CCC(=O)O)C(=O)O)s3)cc2c(=O)[nH]1` (centres undefined), the Potency was 0.137 µM (active).
For `CCCCc1oc2ccc(NS(C)(=O)=O)cc2c1C(=O)c1ccc(OCCCN(CCCC)CCCC)cc1` the value was 27.3 µM (active); for `Cc1cnc(Nc2ccc(CN3CCOCC3)cc2)nc1Nc1cccc(S(=O)(=O)NC(C)(C)C)c1`, 2.17 µM (active).
Regarding `CC(=O)O[C@H]1C(=O)[C@@]2(C)[C@H]([C@H](OC(=O)c3ccccc3)[C@]3(O)C[C@H](OC(=O)[C@H](O)[C@@H](NC(=O)c4ccccc4)c4ccccc4)C(C)=C1C3(C)C)[C@]1(OC(C)=O)CO[C@@H]1C[C@@H]2O`, the Potency was 0.0092 µM (active).
For `Nc1ccc(-c2ccc3ncc4ccc(=O)n(-c5cccc(C(F)(F)F)c5)c4c3c2)cn1` the value was 0.863 µM (active); for `COc1cc2nccc(Oc3ccc(NC(=O)C4(C(=O)Nc5ccc(F)cc5)CC4)cc3)c2cc1OC`, 10.9 µM (active); for `CCCC(=O)O[C@]1(C(=O)CCl)[C@@H](C)C[C@H]2[C@@H]3CCC4=CC(=O)C=C[C@]4(C)[C@@]3(F)C(=O)C[C@@]21C`, 19.3 µM (active).

The values are drawn from PubChem BioAssay AID1345085 (National Center for Advancing Translational Sciences (NCATS), 2018).
